CASP6 VEID inh = caspase-6 (human) enzyme inhibition; P55212; purified caspase-6, Z-VEID-R110 cleavage fluorescence; inhibition, % at 12.5 µM; 0.53% of 350,000 active;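 active means mean inhibition across replicates at least about 35%, with every replicate also reaching that limit, limit read from the data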;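 further: 0% = median of neutral control wells and 100% = no fluorescence left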
Target sequence (P55212 24-179 limits assumed): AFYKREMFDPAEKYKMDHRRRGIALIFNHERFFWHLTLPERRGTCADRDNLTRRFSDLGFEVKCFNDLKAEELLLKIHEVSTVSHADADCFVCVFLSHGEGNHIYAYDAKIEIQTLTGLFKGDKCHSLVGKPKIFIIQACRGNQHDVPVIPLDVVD
Target sequence (P55212 194-293 limits assumed): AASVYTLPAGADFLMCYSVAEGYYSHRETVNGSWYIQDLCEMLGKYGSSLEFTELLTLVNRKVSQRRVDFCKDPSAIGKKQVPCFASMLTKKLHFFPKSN
ERAP1 HTS inh = blocks human ERAP1 aminopeptidase activity | Q9NZ08 | recombinant ERAP1, Leu-AMC fluorescence, 60 min | inhibition, % at 10.7 µM | 0.15% of 340,000 active | AID 652197;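 active means mean replicate inhibition of at least 30%, or all replicates individually reaching that 30% level; inactive means mean below 30% and not every replicate reaching it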;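 further: 0% = neutral control wells and 100% = L-leucinethiol positive control wells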
SIRT5 block = blocks human SIRT5 desuccinylation of peptide | Q9NXA8 | Purified SirT5, succinyl-peptide AMC, trypsin-coupled fluorescence | inhibition, % at 15 µM | 1.1% of 330,000 active | AID 652115; in the data active means inhibition above about 15%
Target sequence (Q9NXA8 whole entry, looked up): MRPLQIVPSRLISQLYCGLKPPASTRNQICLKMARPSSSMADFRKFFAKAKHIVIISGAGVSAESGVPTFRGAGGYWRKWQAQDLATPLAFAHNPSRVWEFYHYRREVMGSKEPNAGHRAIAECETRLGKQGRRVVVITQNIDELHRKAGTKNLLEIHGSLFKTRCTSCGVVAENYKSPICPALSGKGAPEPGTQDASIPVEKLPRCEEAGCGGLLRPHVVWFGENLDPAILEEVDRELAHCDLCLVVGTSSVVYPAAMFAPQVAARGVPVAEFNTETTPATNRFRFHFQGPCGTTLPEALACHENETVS
FGF22 binding-1 = FGF22 (human) thermal shift binding. recombinant FGF22 thermal shift, SYPRO orange fluorescence; percent of sucrose octasulfate shift, DMSO zero. 1.5% of 340,000 active. activity (Tm shift, normalised), % at 9.99 µM. AID 651658;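 active means mean Tm shift, scaled 0 neutral to 100 positive control, at about 1.3% or above, every replicate too, limit read from the data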
FGF22 binding-2 = binds human FGF22 shifting its melting temperature; shares compounds with FGF22 binding-1; recombinant FGF22 thermal shift, SYPRO orange fluorescence; thermal shift activity, °C (ΔTm) at 38 µM; 2% of 1,000 active; AID 720646;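 active means fitted rise in melting shift crosses a set limit at or below the top valid dose tested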
SYPRO no-protein = counter-screen for FGF22 binders: compound-only thermal shift, no protein; shares compounds with FGF22 binding-1; compound-only SYPRO orange thermal shift counter-screen; AC50, µM (series often up to 38 µM); 2% of 1,000 active; AID 743019;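 active means rising signal whose fitted curve reaches the 0.54 level within the top valid dose, showing a melting point, actives reach about 13 µM in these data; inactive means the rest, including activity in the opposite direction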; further: value is where the raw curve crosses a fixed level and not half-maximal
* marks the source's active call; other numbers are inactive results; i = inactive; nt = no result shown; ! = not active in a repeat; [ ] = another dose, or the depositor's remark. Compounds with a hit are over-represented: about 3.1% of the library has one in this group of screens.

SMILES | CASP6 VEID inh | ERAP1 HTS inh | SIRT5 block | FGF22 binding-1 | FGF22 binding-2 | SYPRO no-protein
Cc1nn(-c2ccccc2)c(C)c1/C=N/NC(=O)c1cc(-c2cccs2)[nH]n1 | -1 | 1 | -4 | 1.6* | -0.17 | i
C[C@H](CO)N1C[C@H](C)[C@H](CN(C)C(=O)Nc2cccc3ccccc23)Oc2ccc(NC(=O)Nc3cccc4ccccc34)cc2CC1=O | nt | nt | -3 | 0 | nt | nt
COc1cc(/C=C/C(=O)NCc2nc3ccccc3[nH]2)cc(OC)c1OC | -1 | nt | 0 | 0 | nt | nt
C1CCC(Nc2nc3nonc3nc2N2CCSCC2)C1 | 3 | 3 | 1 | 0 | nt | nt
C[C@@H]1CN([C@H](C)CO)C(=O)Cc2cc(NS(=O)(=O)c3ccc(Cl)cc3)ccc2O[C@@H]1CN(C)CC1CCCCC1 | 4 | -5 | nt | 0 | nt | nt
COCCOc1ccc(C(F)(F)F)cc1NC(=O)COC(=O)Cc1c[nH]c2ccccc12 | 3 | 0 | 1 | 0 | nt | nt
C=CCN(C(=O)c1csnn1)C(C(=O)NC1CCCCC1)c1ccc(Cl)cc1 (stereo not given) | 4 | -2 | 10 | 1.5* | -0.074 | i
O=C(Nc1ccccc1Cl)N1[C@H](CO)[C@@H]2c3ccccc3NC[C@@H]21 | -3 | 0 | -1 | 1.6* | 0.068 | i
Oc1ccc(-c2nc3ccccc3s2)c(O)c1 | 5 | 1 | -14 | 1.3* | 0.22 | i
CO[C@H]1CN(C)C(=O)c2cc(NS(=O)(=O)c3ccc(C)cc3)ccc2OC[C@@H](C)N(C(=O)NC(C)C)C[C@@H]1C | -7 | 1 | 2 | 1.2* | -0.021 | i
COc1ccc(-c2cn(CC[C@@H]3CC[C@H](NC(=O)NC(C)C)[C@@H](CO)O3)nn2)cc1 | 2 | 3 | -5 | 0 | nt | nt
Cc1ccc(NC(=O)CN2C(=O)S/C(=C\c3cc(C)n(-c4ccc(C(=O)O)cc4)c3C)C2=O)cc1 | 8 | -2 | 5 | 44* | nt | nt
C[C@@H]1CCCCO[C@H](CN(C)C(=O)Nc2ccc3c(c2)OCO3)[C@H](C)CN([C@H](C)CO)C(=O)c2cc(NC(=O)c3ccncc3)ccc2O1 | -2 | 1 | -2 | 0 | nt | nt
O=C(N/N=C/c1ccncc1)c1cc2ccccc2o1 | 0 | 7 | 5 | 1.8* | 0.023 | i
COc1ccc(CN(C)C[C@@H]2OCc3cn(nn3)CCCC(=O)N([C@H](C)CO)C[C@@H]2C)cc1 | -3 | 1 | -5 | 0 | nt | nt
O=C(C[C@H]1CC[C@H]2[C@@H](COC[C@H](O)CN2Cc2nccs2)O1)NCc1ccccc1F | 0 | -1 | -5 | 1.6* | 0.099[42 µM] | i
C[C@H](CO)N1C[C@H](C)[C@H](CN(C)C(=O)NC2CCCCC2)Oc2ncc(/C=C/c3ccccc3)cc2C1=O | 3 | 0 | -12 | 0 | nt | nt
Cn1cnc(S(=O)(=O)N2C[C@H](O)COC[C@@H]3O[C@@H](CC(=O)NCc4ccc(F)cc4)CC[C@H]32)c1 | -6 | 0 | 0 | 3.0* | 0.11[42 µM] | i
O=C(O)c1cc2cccc(S(=O)(=O)N3CCCCC3)c2cc1O | 2 | -5 | nt | 1.7* | 0.087 | i
CO[C@@H]1CN(C)C(=O)c2ccc(NC(=O)C3CC3)cc2OC[C@H](C)N(C(=O)CN2CCOCC2)C[C@@H]1C | 0 | 2 | -1 | 1.4* | 0.023 | i
CCN1CCc2c(sc(NC(=O)c3ccc(S(=O)(=O)N(CC)c4ccccc4)cc3)c2C(N)=O)C1 | -2 | -8 | 0 | 28* | 0.017 | i
CN1C(=O)c2cc(NC(=O)c3cccc(F)c3)ccc2OC[C@H]2O[C@@H](CC(=O)NCC3CCCCC3)CC[C@H]21 | -2 | 0 | 1 | 2.3* | 0.12[42 µM] | i
CCOc1cc(CO)cc(Br)c1OCC(=O)Nc1ccccc1C | 3 | 1 | -1 | 43* | nt | nt
O=C([C@H]1[C@H](CO)[C@H]2Cn3c(cccc3=O)[C@@H]1N2CC1CCCC1)N1CCOCC1 | 0 | 3 | 2 | nt | nt | nt
C[C@@H]1CN([C@@H](C)CO)S(=O)(=O)c2ccc(C3=CCCC3)cc2O[C@@H]1CN(C)C(=O)Nc1ccc2c(c1)OCO2 | -1 | -3 | 2 | 2.0* | -0.042[42 µM] | i
SMILES | CASP6 VEID inh | ERAP1 HTS inh | SIRT5 block | FGF22 binding-1 | FGF22 binding-2 | SYPRO no-protein
Cc1[nH]nc2c1C(c1ccco1)C(C#N)=C(N)O2 (stereo not given) | 1 | 2 | 0 | 0 | nt | nt
COc1ccc(NC(=O)N(C)C[C@@H]2Oc3ccc(NS(=O)(=O)c4ccccc4)cc3C(=O)N([C@H](C)CO)C[C@H]2C)cc1 | 5 | 1 | 0 | 5.0* | 0.048[42 µM] | i
FC(F)(F)c1ccccc1CNCc1ccncc1 | -2 | -1 | -1 | 0 | nt | nt
Nc1nc2ccccc2n1C(=O)c1ccc(F)cc1 | -2 | 1 | -4 | 0 | nt | nt
CN1CCN(C(=O)C[C@@H]2CC[C@H]3[C@@H](COC[C@@H](O)CN3Cc3cccc(F)c3)O2)CC1 | 1 | 0 | 0 | 0 | nt | nt
Cc1ccc(C(C(=O)NC2CCCC2)N(C(=O)Cc2cccs2)c2ccc3c(c2)OCCO3)cc1 (stereo not given) | nt | -9 | -1 | 0 | nt | nt
O=C(Nc1cccnc1)c1ccc(-c2ccccc2)cc1 | -2 | 7 | 2 | 0 | nt | nt
COc1ccc(CCNC(=O)COc2cc(=O)n(C)c3ccccc23)cc1OC | 1 | 10 | 1 | 0 | nt | nt
CS(=O)(=O)c1ccc(Cl)c(NC(=O)Cc2c(Cl)cccc2Cl)c1 | 2 | 11 | -2 | 0 | nt | nt
O=C(C[C@@H]1CC[C@@H]2[C@H](COC[C@@H](O)CN2S(=O)(=O)c2cccc(F)c2)O1)Nc1ccc(-c2ccccc2)cc1 | -1 | -1 | 8 | 1.8* | 0.07[42 µM] | i
Cc1nn(CCOc2ccccc2Cl)c(C)c1[N+](=O)[O-] | -5 | 0 | -1 | 1.7* | -0.008 | i
O=C(O)CCSc1ccc2ccccc2n1 | -4 | 4 | 0 | nt | nt | nt
O=C(Nc1ccc(F)cc1)N[C@H]1CC[C@@H](CCn2cc(-c3ccccc3F)nn2)O[C@@H]1CO | 0 | -1 | 1 | 1.7* | 0.17 | i
O=C(C[C@@H]1CC[C@@H]2[C@H](COC[C@@H](O)CN2C(=O)Nc2cccc(Cl)c2)O1)NCC1CCCCC1 | -1 | 1 | 1 | 14* | 0.033 | i
Cc1noc(C)c1S(=O)(=O)Nc1ccc2c(c1)C(=O)N([C@H](C)CO)C[C@@H](C)[C@@H](CN(C)C)OCCCC[C@@H](C)O2 | -3 | -3 | -3 | nt | nt | nt

Screening data (PubChem BioAssay)
